# Results from PubChem BioAssay (EPA / NIEHS).
# Results filed as inconclusive are left out. Activity calls are given as the source filed them. Rule for the calls: active = hit-call score of the fitted dose curve at least 0.9, where 1 is the maximum; inconclusive = response in the unintended direction; inactive = score below 0.9.
# Assay: ACEA_ER_AUC_viability: ACEA Biosciences xCELLigence Real-Time Cell Analysis on Estrogen Receptor Agonism for Viability (AID 2283782);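 note: continuous compound exposure with impedance area under curve over 80 h; hit means loss of impedance signal meaning reduced cell growth or viability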
# Method: ACEA_ER is a cell-based, single-readout assay that uses T47D, a human breast cell line, with measurements taken at 80 hours after chemical dosing in a 96-well plate, although TO2 (mc0.srcf) used a 384-well plate. Differences in plate size can be ignored given data normalization.ACEA_ER_AUC_viability is one of two assay component(s) measured or calculated from the ACEA_ER assay. It is designed to make measurements of real-time cell-growth kinetics, a form of growth reporter, as detected with electrical impedance signals by Real-Time Cell Electrode Sensor (RT-CES) technology.Data from the assay component ACEA_ER_AUC_viability was analyzed in the positive analysis fitting direction relative to DMSO as the negative control and baseline of activity. Using a type of growth reporter, loss-of-signal activity can be used to understand changes in the viability. Furthermore, this assay endpoint can be referred to as a secondary readout, because this assay has produced multiple assay endpoints where this one serves a viability function. To generalize the intended target to other relatable targets, this assay endpoint is annotated to the cell cycle intended target family, where the subfamily is cytotoxicity.
# The xCELLigence system Multi-E-Plate stations were used to measure the time-dependent response to chemicals. Each compound was tested in an eight-point, 1:4 serial dilution series starting at a maximum final concentration of 100 uM. A maximum starting concentration of 0.5% DMSO was present in the 100 uM chemical samples and was diluted along with the test article dilution series. The screen was performed in biological duplicate using two separate, 96-well, E-Plates 96 for each dilution series (n = 2). Positive controls (MG132 and E2) and a negative control (assay media) were tested in quadruplicate on each testing plate. Then, 0.5% and 0.125% DMSO were tested in duplicates in each plate to serve as solvent controls for the 2 highest concentrations of testing compounds: 100 uM and 25 uM. Reference compounds were tested with 8 concentrations with 1:5 serial dilutions. All screening was carried out by ACEA Biosciences, Inc. (San Diego, CA). T-47D cells purchased from ATCC were maintained in RPMI1640 media supplemented with 10% characterized fetal bovine serum (FBS). Before screening, T-47D cells were preconditioned in assay medium: phenol red-free RPMI1640 supplemented with 10% charcoal-stripped FBS. Cells were then detached and seeded in E-Plates 96 in assay medium. After overnight monitoring of growth once every hour, compounds were added to […] cells and remained in the medium until the end of the experiment. Cellular responses were then recorded once every 5 min for the first 5 h, and once every hour for an additional 100 h.
SMILES,outcome,AC50
CCCC=NO,inactive,
CC(C)=CC1C(C(=O)OC(C#N)c2cccc(Oc3ccccc3)c2)C1(C)C (stereo not given),inactive,
O=C(O)CCCc1ccc(N(CCCl)CCCl)cc1,,27.3 µM (active)
CC(=O)c1cc2c(cc1C)C(C)(C)C(C)CC2(C)C (stereo not given),,79.9 µM (active)
O=S(=O)(O)OOS(=O)(=O)O,inactive,
O=S(=O)(O)O,,6.09 µM (active)
[Cl-].[Cl-].[Cl-].[Yb+3],inactive,
COC(=O)c1ccccc1S(=O)(=O)NC(=O)Nc1nc(C)cc(C)n1,inactive,
SCc1ccco1,inactive,
CC(C)(C)C(=O)CCl,inactive,
CC(C)(Cl)Cl,inactive,
Cc1ccc(C)c2ccccc12,inactive,
O=C(O)COc1ccccc1,inactive,
O=C(O)c1ccccc1C(=O)Nc1cccc2ccccc12,,85.4 µM (active)
O=P1(NCCCl)OCCCN1CCCl (stereo not given),,37.7 µM (active)
CC(O)CN(CC(C)O)CC(C)O (stereo not given),inactive,
C=CC(=O)OCCCCOC(=O)C=C,,24.2 µM (active)
CC(C)(c1cc(Cl)c(O)c(Cl)c1)c1cc(Cl)c(O)c(Cl)c1,,90.8 µM (active)
COC(=O)C1(O)c2ccccc2-c2ccccc21,inactive,
Clc1ccc(-c2ccccc2)cc1,inactive,

SMILES,outcome,AC50
C=CCN(CC=C)C(=O)C(Cl)Cl,inactive,
Oc1ccc(Cl)cc1,inactive,
Nc1ccccc1,inactive,
CC(C)CCCCCCCOC(=O)c1ccccc1C(=O)OCCCCCCCC(C)C,inactive,
COc1cc(OC)nc(Oc2cccc(Oc3nc(OC)cc(OC)n3)c2C(=O)O)n1,inactive,
Nc1c(Cl)c(Cl)c(Cl)c(Cl)c1Cl,inactive,
CCCCNP(N)(N)=S,inactive,
O=CNC(N1CCN(C(NC=O)C(Cl)(Cl)Cl)CC1)C(Cl)(Cl)Cl (stereo not given),inactive,
[CH3][Sn]([CH3])([Cl])[Cl],,21.3 µM (active)
O=C(NCNC(=O)NC1C(=O)NC(=O)N1CO)NC1C(=O)NC(=O)N1CO (stereo not given),,9.92 µM (active)
N#Cc1cccc(C#N)c1,inactive,
O=P(O)(Oc1ccccc1)Oc1ccccc1,inactive,
CCC(Br)(CC)C(=O)NC(N)=O,inactive,
CCOP(=S)(OCC)Oc1cnc2ccccc2n1,inactive,
CC(C)C#N,inactive,
CNC(=O)ON=C(CSC)C(C)(C)C,inactive,
C#CC1(O)CCCCC1,,61.7 µM (active)
N#CCNCC#N,inactive,
O=C(CCl)c1ccccc1,,10.9 µM (active)
C=CCc1ccc(OC(=O)Cc2ccccc2)c(OC)c1,inactive,
